Measurements taken from PubChem BioAssay (EPA / NIEHS).
Records with an inconclusive call do not appear. Where a structure was tested more than once in an assay, its records may differ in their call. Calls of active or inactive are those of the source. Rule for the calls, unless noted: active = hit-call score of the fitted dose curve at least 0.9, where 1 is the maximum; inconclusive = response in the unintended direction; inactive = score below 0.9.

System: not listed separately
Assay: CCTE_Shafer_MEA_dev_network_spike_duration_std: CCTE's Neural Network Formation Assay for Standard Deviation of Network Spike Duration, Shafer Lab (AID 2284052; active = hit-call score of the fitted dose curve at least 0.9, where 1 is the maximum; inactive = score below 0.9;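 note: area under curve of spike duration SD across recording days 5 to 12; hits are decreases in network spike duration SD versus DMSO vehicle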)
Summary of the method: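 Developing networks of rat cortical neurons were exposed over twelve days in vitro on 48-well MEA plates. Trapezoidal AUC of recordings (DIV 5–12) was analysed for signal loss relative to DMSO vehicle.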

SMILES | outcome | AC50
OC[C@@H](O)[C@@H](O)[C@H](O)[C@H](O)CO | inactive | 
CCCc1cc(=O)[nH]c(=S)[nH]1 | inactive | 
C=CCc1ccc(O)c(OC)c1 | inactive | 
CC(C)c1ccc(C(=O)N=C(N)N)cc1S(C)(=O)=O | inactive | 
C[Si]1(C)O[Si](C)(C)O[Si](C)(C)O[Si](C)(C)O1 | inactive | 
O=c1[nH]cc(F)c(=O)[nH]1 |  | 2.01 µM (active)
Cc1cc(=O)[nH]c(=S)[nH]1 | inactive | 
FC(F)(F)C(F)(F)C(F)(F)C(F)(F)C(F)(F)C(F)(F)CCI | inactive | 
CC(=O)Oc1ccccc1C(=O)O | inactive | 0.0101 µM (active)

System: not listed separately
Assay: CCTE_Shafer_MEA_dev_per_network_spike_spike_number_mean: CCTE's Neural Network Formation Assay for Mean Number of Spikes in a Network Spike, Shafer Lab (AID 2284053; active = hit-call score of the fitted dose curve at least 0.9, where 1 is the maximum; inactive = score below 0.9;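 for AC50: fitted as decrease in spikes per network spike relative to DMSO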)
Summary of the method: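 First, rat cortical cells (1.5 x 10^5/well) were seeded onto MEA wells; second, dosing began at plating and was refreshed on DIV 5 and 9; finally, network-spike spike counts across DIV 5–12 were summarized as AUC.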

SMILES | outcome | AC50
OC[C@@H](O)[C@@H](O)[C@H](O)[C@H](O)CO | inactive | 
CCCc1cc(=O)[nH]c(=S)[nH]1 | inactive | 25 µM (active)
C=CCc1ccc(O)c(OC)c1 | inactive | 
CC(C)c1ccc(C(=O)N=C(N)N)cc1S(C)(=O)=O | inactive | 
C[Si]1(C)O[Si](C)(C)O[Si](C)(C)O[Si](C)(C)O1 | inactive | 
O=c1[nH]cc(F)c(=O)[nH]1 |  | 0.913 µM (active)
Cc1cc(=O)[nH]c(=S)[nH]1 | inactive | 
FC(F)(F)C(F)(F)C(F)(F)C(F)(F)C(F)(F)C(F)(F)CCI | inactive | 
CC(=O)Oc1ccccc1C(=O)O | inactive | 

System: not listed separately
Assay: CCTE_Shafer_MEA_dev_per_network_spike_spike_percent: CCTE's Neural Network Formation Assay for Percent of Spikes in a Network Spike, Shafer Lab (AID 2284054; active = hit-call score of the fitted dose curve at least 0.9, where 1 is the maximum; inactive = score below 0.9)
Summary of the method: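 Primary rat cortical neurons on 16-electrode MEA wells (PEI-coated, laminin at plating), exposed from day 0 with renewal at DIV 5 and 9; spikes within 0.05 s of network-spike peaks over total spikes, AUC across days 5, 7, 9, 12.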

SMILES | outcome | AC50
OC[C@@H](O)[C@@H](O)[C@H](O)[C@H](O)CO | inactive | 
CCCc1cc(=O)[nH]c(=S)[nH]1 | inactive | 24.9 µM (active)
C=CCc1ccc(O)c(OC)c1 | inactive | 
CC(C)c1ccc(C(=O)N=C(N)N)cc1S(C)(=O)=O | inactive | 
C[Si]1(C)O[Si](C)(C)O[Si](C)(C)O[Si](C)(C)O1 | inactive | 
O=c1[nH]cc(F)c(=O)[nH]1 |  | 0.607 µM (active)
Cc1cc(=O)[nH]c(=S)[nH]1 | inactive | 
FC(F)(F)C(F)(F)C(F)(F)C(F)(F)C(F)(F)C(F)(F)CCI | inactive | 
CC(=O)Oc1ccccc1C(=O)O | inactive | 

System: DIO3 (gene 1735)
Assay: CCTE_GLTED_hDIO3: CCTE's human Deiodinase 3 (DIO3) Inhibition Assay, Great Lakes Toxicology and Ecology Division (GLTED) Lab (AID 2284055);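 note: potency is for inhibition seen as loss of released iodide signal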
Summary of the method: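 Absorbance from the Sandell-Kolthoff reaction reports iodide released by human DIO3 during a 3-hour incubation with chemical. Inhibition scored as signal loss against DMSO controls.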

SMILES | AC50
CN[C@H]1CC[C@@H](c2ccc(Cl)c(Cl)c2)c2ccc(S(N)(=O)=O)cc21 | 45.9 µM (active)
CC=Cc1ccc(O)c(OC)c1 | 14.9 µM (active)
CCCCCCCCCCCCCO | 51.8 µM (active)
COc1cc(-c2nc(NC(=O)c3cc4cc(C)cc(C)c4n3CC(=O)O)sc2CCC2CCCCC2)c(OC)cc1Cl | 8.64 µM (active)
CC1=C(/C=C/C(C)=C/C=C/C(C)=C/CO)C(C)(C)CCC1 | 28.3 µM (active)
CCCCC(CC)COC(=O)CC(C(=O)OCC(CC)CCCC)S(=O)(=O)O (configuration not stated) | 92.2 µM (active)

System: not listed separately
Assay: CCTE_Shafer_MEA_dev_LDH: CCTE's Lactate Dehydrogenase Assay for Cytotoxicity in the Neural Network Formation Assay, Shafer Lab (AID 2284068);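 note: exposure for twelve days from plating with re-dosing on DIV 5 and 9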
Summary of the method: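 Developing rat cortical networks on MEA plates are exposed to compound for 12 days from plating. LDH activity is measured spectrophotometrically, with DMSO as baseline.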

SMILES | AC50 | outcome
CCCc1cc(=O)[nH]c(=S)[nH]1 | 23.8 µM (active) | inactive
C=CCc1ccc(O)c(OC)c1 |  | inactive
CC(C)c1ccc(C(=O)N=C(N)N)cc1S(C)(=O)=O |  | inactive
O=c1[nH]cc(F)c(=O)[nH]1 | 2.48 µM (active) | 
CC(=O)Oc1ccccc1C(=O)O |  | inactive

System: not listed separately
Assay: CCTE_Shafer_MEA_acute_AB: CCTE's Alamar Blue Assay for Cytotoxicity in the Neural Acute Assay, Shafer Lab (AID 2284069);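 note: active compounds lower the viability signal compared with DMSO wells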
Summary of the method: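 Cytotoxicity endpoint for acute MEA exposures of primary rat cortical neurons on day 13 or 15. Resazurin reduction is read fluorescently at 544/590 nm, with DMSO as the negative-control baseline.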

SMILES | outcome
COc1ccc(S(=O)(=O)N2C(=O)[C@@](c3ccccc3OC)(N3C[C@H](O)C[C@H]3C(=O)N(C)C)c3cc(Cl)ccc32)c(OC)c1 | inactive
CCCCCCCCCCCCCCCCCC(=O)O | inactive
CN[C@H]1CC[C@@H](c2ccc(Cl)c(Cl)c2)c2ccc(S(N)(=O)=O)cc21 | inactive
Clc1cc(Cl)c(Cl)cc1Cl | inactive
CCCc1cc(=O)[nH]c(=S)[nH]1 | inactive
C=CCOC(=O)c1ccccc1C(=O)OCC=C | inactive
C=CCc1ccc(O)c(OC)c1 | inactive
c1cc(-c2ccncc2)ccn1 | inactive
CNCc1cc(F)ccc1Oc1ccc(Cl)c(Cl)c1 | inactive
CCOC(=O)C(C)(C)Oc1ccc(Cl)cc1 | inactive
Cc1ccc(C(C)C)c(O)c1 | inactive
Nc1ccccc1N | inactive
Cc1ccc2ncccc2c1 | inactive
Cc1ccc(C)c(O)c1C | inactive
Nc1nc(N)c2nc(CNc3ccc(C(=O)N[C@@H](CCC(=O)O)C(=O)O)cc3)cnc2n1 | inactive
FC(F)(F)C(F)(F)C(F)(F)C(F)(F)C(F)(F)C(F)(F)CCI | inactive
COc1ccc2c(c1)c(CC(=O)O)c(C)n2C(=O)c1ccc(Cl)cc1 | inactive
CC(C)(C)c1cc(O)c(C(C)(C)C)cc1O | inactive
NS(=O)(=O)c1cc2c(cc1Cl)NCNS2(=O)=O | inactive

System: not listed separately
Assay: CCTE_Shafer_MEA_dev_AB: CCTE's Alamar Blue Assay for Cytotoxicity in the Neural Network Formation Assay, Shafer Lab (AID 2284083);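 note: resazurin reduction fluorescence as viability of cultured neurons; twelve days of exposure from plating with re-dosing on DIV 5 and 9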
Summary of the method: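 Cytotoxicity companion to the developmental MEA: primary rat cortical neurons, 12-day exposure starting day 0, compound refreshed DIV 5 and 9; resazurin fluorescence, fitted against DMSO vehicle.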

SMILES | AC50 | outcome
OC[C@@H](O)[C@@H](O)[C@H](O)[C@H](O)CO | 0.437 µM (active) | 
CCCc1cc(=O)[nH]c(=S)[nH]1 | 24.6 µM (active) | inactive
C=CCc1ccc(O)c(OC)c1 |  | inactive
CC(C)c1ccc(C(=O)N=C(N)N)cc1S(C)(=O)=O |  | inactive
O=c1[nH]cc(F)c(=O)[nH]1 | 3.24 µM (active) | 
Cc1cc(=O)[nH]c(=S)[nH]1 |  | inactive
FC(F)(F)C(F)(F)C(F)(F)C(F)(F)C(F)(F)C(F)(F)CCI |  | inactive
CC(=O)Oc1ccccc1C(=O)O |  | inactive

System: not listed separately
Assay: CCTE_Shafer_MEA_acute_LDH: CCTE's Lactate Dehydrogenase Assay for Cytotoxicity in the Neural Acute Assay, Shafer Lab (AID 2284086);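 note: active means LDH release rises above DMSO vehicle level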
Summary of the method: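 Rat cortical neurons cultured on microelectrode arrays; baseline 40-min recording, compound added, second 40-min recording; medium then sampled for released LDH (colorimetric kit, 490 nm). DMSO = negative control.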

SMILES | outcome
COc1ccc(S(=O)(=O)N2C(=O)[C@@](c3ccccc3OC)(N3C[C@H](O)C[C@H]3C(=O)N(C)C)c3cc(Cl)ccc32)c(OC)c1 | inactive
NCC1(Cc2noc(=O)[nH]2)CCCCC1 | inactive
Nc1ccc2c(c1)C(=O)c1ccccc1C2=O | inactive
CN[C@H]1CC[C@@H](c2ccc(Cl)c(Cl)c2)c2ccc(S(N)(=O)=O)cc21 | inactive
CCCc1cc(=O)[nH]c(=S)[nH]1 | inactive
C=CCc1ccc(O)c(OC)c1 | inactive
c1cc(-c2ccncc2)ccn1 | inactive
CNCc1cc(F)ccc1Oc1ccc(Cl)c(Cl)c1 | inactive
C[Si]1(C)O[Si](C)(C)O[Si](C)(C)O[Si](C)(C)O1 | inactive
CCOC(=O)C(C)(C)Oc1ccc(Cl)cc1 | inactive
Nc1ccccc1N | inactive
CN1CCCC1=O | inactive
COc1ccc2c(c1)c(CC(=O)O)c(C)n2C(=O)c1ccc(Cl)cc1 | inactive
CCCCCCCCCCO | inactive
CC(C)(C)c1cc(O)c(C(C)(C)C)cc1O | inactive
O=C(O)CCCCC(=O)O | inactive
NS(=O)(=O)c1cc2c(cc1Cl)NCNS2(=O)=O | inactive
